# PubChem BioAssay AID488969 (Vanderbilt High Throughput Screening Facility, 2010)
# Over roughly 110,000 compounds, “z-score” has its median near -0.1; the highest 2% begin near 2. Only a selection was taken, and the highest values are over-represented in it overall. Active and inactive are the calls of the source.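 How the source made its calls: active means z-score in the third read window above 3 or below -3; inactive means the rest.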 Non-standard residues stand in square brackets, D forms with d. Residues, ends and D or L forms follow the SMILES beside them. ξ: configuration not given here. *: point of attachment. Boc = CC(C)(C)OC(=O)*; ξP = O=C(O)C1CCCN1
# Molecular target: Metabotropic glutamate receptor 8 (Rattus norvegicus) (UniProt P70579)
# Sequence (P70579 whole entry, looked up): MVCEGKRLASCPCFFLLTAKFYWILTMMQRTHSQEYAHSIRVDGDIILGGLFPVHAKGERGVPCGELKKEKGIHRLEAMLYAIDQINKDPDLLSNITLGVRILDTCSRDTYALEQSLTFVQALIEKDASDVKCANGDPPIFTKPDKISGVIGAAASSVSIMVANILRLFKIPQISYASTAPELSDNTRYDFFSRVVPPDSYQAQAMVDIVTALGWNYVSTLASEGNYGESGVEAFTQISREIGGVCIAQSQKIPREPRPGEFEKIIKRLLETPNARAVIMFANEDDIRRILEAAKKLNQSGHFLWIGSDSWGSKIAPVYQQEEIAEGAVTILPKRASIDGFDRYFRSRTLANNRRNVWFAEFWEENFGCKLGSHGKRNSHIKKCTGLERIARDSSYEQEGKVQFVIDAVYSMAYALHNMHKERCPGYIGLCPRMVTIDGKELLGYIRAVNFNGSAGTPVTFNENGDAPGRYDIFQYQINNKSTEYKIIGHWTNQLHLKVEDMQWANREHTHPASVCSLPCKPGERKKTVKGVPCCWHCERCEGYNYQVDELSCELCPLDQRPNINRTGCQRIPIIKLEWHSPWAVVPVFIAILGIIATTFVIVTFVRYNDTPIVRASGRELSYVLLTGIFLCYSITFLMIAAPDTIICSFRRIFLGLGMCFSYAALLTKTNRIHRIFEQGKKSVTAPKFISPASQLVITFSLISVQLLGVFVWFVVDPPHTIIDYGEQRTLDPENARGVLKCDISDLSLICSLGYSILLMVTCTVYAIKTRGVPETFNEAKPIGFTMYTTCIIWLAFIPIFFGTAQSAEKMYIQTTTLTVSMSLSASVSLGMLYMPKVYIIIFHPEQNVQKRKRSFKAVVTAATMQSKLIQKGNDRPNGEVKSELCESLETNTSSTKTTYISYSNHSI
# Experiment: mGluR8 Gi/Go-coupled signaling modulation – cell-based, rat, thallium flux, HTS, primary screen (AID 488969)
# Settings: HEK293 rat mGluR8, GIRK (G protein-gated inwardly rectifying potassium channel) thallium flux, FluoZin2; at 10 µM; stronger effect = higher value; submaximal glutamate (EC20) added with thallium
row,Compound,z-score
1,C=CCN1C(=O)/C(=C2/Sc3ccccc3N2C)SC1=Nc1c(C)n[nH]c1C,3.97 (active)
2,COc1ccccc1Nc1nnc(SCC(=O)NC(=O)Nc2ccc3c(c2)OCCO3)s1,-0.138
3,CCOC(=O)/C(=C/c1ccc(Cl)cc1)NC(=O)c1ccco1,-0.468
4,Fc1ccc(CNC(=S)Nc2cccc(Cl)c2)cc1,5.18 (active)
5,O=S(=O)(N/N=C/c1cn(Cc2ccccc2)c2ccccc12)c1ccccc1,-0.216
6,COc1ccc(NC(=S)NNC(=O)COc2ccc(Cl)cc2Cl)cc1,2.95
7,CC1CN(S(=O)(=O)c2ccc(C(=O)Nc3nnc(-c4ccc5c(c4)CCCC5)o3)cc2)CC(C)O1 (configuration not stated),2.42
8,O=C(NC(=S)NCC1COc2ccccc2O1)c1ccccc1 (configuration not stated),6.58 (active)
9,Cc1csc(NC(=O)CSc2ncc(-c3ccccc3)[nH]2)n1,0.148
10,O=C(NC(=S)Nc1ccc(N2CCCCC2)cc1)c1ccco1,-1.53
11,O=C(/C=C/c1ccccc1Cl)NCc1ccco1,-0.133
12,Cc1ccc([N+](=O)[O-])cc1NC(=S)NC(=O)CC(C)(C)C,0.834
13,CCOc1ccc(C(=O)Nc2cc(=O)n(C)c(=O)n2C)cc1,-0.395
14,O=C(NCCc1ccccc1)c1ccco1,-0.2
15,COC(=O)CNC(=O)C1CCCN1C(=O)OC(C)(C)C (configuration not stated) (Boc-[ξP]-Gly-OMe),-0.536
16,CCCCOC(=S)NC(=O)c1sc2ccccc2c1Cl,17.3 (active)
17,CCOC(=O)CN1NC2(CCCCC2)NC1=S,0.284
18,CNCCCOc1ccc(C(C)(C)c2ccccc2)cc1,0.32
19,COc1ccc(CCNC(=O)CCC(=O)N2CCN(S(=O)(=O)c3ccc(Cl)cc3)CC2)cc1OC,-0.0943

row,Compound,z-score
1,CC(C)n1nc(C(=O)OCC(=O)c2c[nH]c3ccccc23)c2ccccc2c1=O,-2.75
2,CCC(=O)N1CCN(c2ccccc2NC(=O)COc2cc(C)ccc2C(C)C)CC1,0.696
3,CCC(NC(=O)NC1=NCCS1)(C(F)(F)F)C(F)(F)F,0.399
4,O=C(CCSCCC(=O)NCc1ccc(F)cc1)NCc1ccc(F)cc1,-0.471
5,O=C(N/N=C/c1ccc(OC(=O)c2ccccc2)cc1)c1ccc(CN2CCOCC2)cc1,0.54
6,CC(C)(C)c1nnc(N/N=C/c2ccccc2O)n(N)c1=O,-0.149
7,S=c1nc[nH]c2c1[nH]c1ccccc12,0.0879
8,CCOC(=O)c1cc(C(C)=O)c(=O)n(C)c1N,-0.198
9,O=C(/C(=C/c1ccc(Cl)cc1)c1nc2ccccc2[nH]1)c1ccccc1,-0.287
10,CC(C)C[C@H](NC(=O)NCCc1ccc(Cl)cc1)C(=O)O,2.58
11,O=C(O)CSc1nnnn1-c1ccc2c(c1)OCCO2,-0.0806
12,CC(O)c1nc2ccccc2n1C1CCCCC1 (configuration not stated),6.36 (active)
13,Cc1cccc2c1N1C(=O)c3c(C(=O)O)cccc3C1CC2C (configuration not stated),-0.265
14,CCOC(=O)C1=C(O)/C(=C\c2cccc(OC)c2)N=C1C,-0.194
15,COc1ccc(CCNC(=O)COC(=O)c2ccc(Br)o2)cc1OC,0.125
16,COc1ccc(OC)c(-n2c(-c3cnccn3)n[nH]c2=S)c1,-0.441
17,CC(=O)NCCn1c(SCC(=O)NCC2CCCO2)nc2ccccc2c1=O (configuration not stated),0.564
18,COc1cccc(-c2nc(CS(=O)CC(=O)O)c(C)o2)c1 (configuration not stated),0.0172
19,NCCCCCc1nnc(SCc2ccccc2Cl)o1,1.74

row,Compound,z-score
1,CCCCn1ccnc1C(=O)c1cc(S(=O)(=O)N2CCOCC2)ccc1C,-0.0858
2,O=[N+]([O-])c1ccc(-c2cn(-c3ccccc3)c(=S)[nH]2)cc1,-0.00967
3,CCc1ccc2oc(-c3cccc(N)c3)nc2c1,-0.135
4,S=C(Nc1cccc2ccccc12)N1CCN(c2ncccn2)CC1,-0.1
5,COc1ccc(C(=O)NCc2nnc(SCC(=O)NCc3ccc(F)cc3)o2)cc1,-0.134
6,Cc1cc(-c2n[nH]c(=S)n2/N=C/C(Cl)=C/c2ccccc2)n[nH]1,-0.527
7,CC(C/C=N/NC(=O)COc1cc(Cl)ccc1Cl)c1ccccc1 (configuration not stated),-0.0205
8,COc1ccc(CCNC(=O)C2CCCN(Cc3nc(-c4cccc(Cl)c4)oc3C)C2)cc1OC (configuration not stated),1.07
9,CCN1CCCC1CNC(=O)CS(=O)(=O)Cc1nc(-c2ccccc2C)oc1C (configuration not stated),1.21
10,Cc1cc(C)c(C)c(S(=O)(=O)NNC(=O)c2cccc(S(=O)(=O)N3CCOCC3)c2)c1C,-0.174
11,COc1ccc(C(=O)NC(=S)Nc2ccccc2F)cc1,0.595
12,CC(C)NC(=S)N=Nc1c(O)[nH]c2ccc(C(C)C)cc12,0.589
13,Cc1cc(C)cc(NS(=O)(=O)c2ccc3oc(=O)ccc3c2)c1,2.23
14,O=C(N/N=C/c1ccc(Sc2ccccn2)o1)c1cc2ccccc2cc1O,6.43 (active)
15,CCc1cc2c(cc3c(=O)n(CC(=O)NCCCN4CC(C)CC(C)C4)ncn32)s1 (configuration not stated),2.41
16,CCOC(=O)CCSc1nc(C)c2cc(OC)ccc2n1,-0.0662
17,COc1cc(NC(=O)c2ccc(COc3ccccc3Br)o2)cc(OC)c1OC,-0.932
18,Cc1cc2nc(CCN(Cc3cccnc3)C(=S)Nc3ccccc3)[nH]c2cc1C,0.259
19,Cc1cc2[nH]c(=S)[nH]c2cc1C,0.151
